Settings in all cases: concentration: 1 μM, replicates: in singlicate; n = 1
The subject of test [1] is PIM1.
Test [2] concerns PIM2.
Test [3] deals with PIM3.
Test [4] concerns PIP5K1A.
Test [5] has as its system PIP5K1C.
The test system of test [6] is PIP5K2B.
The subject of test [7] is T1, PIP5K2C.
T1 construct: gene PIP4K2C

Test [8] concerns T2, PKAC-alpha.
T2 construct: gene PRKACA

In test [9] the test system is T3, PKAC-beta.
T3 construct: gene PRKACB

The subject of test [10] is PKMYT1.
In test [11] the test system is PKN1.
In test [12] the test system is PKN2.
Test [13] concerns PLK1.
The subject of test [14] is PLK2.
Test [15] concerns PLK3.
Test [16] concerns PLK4.
The test system of test [17] is PRKCD.
The test system of test [18] is PRKCE.
Test [19] has as its system PRKCH.
The test system of test [20] is PRKCI.

Here are results for 15 compounds from publication PMC5540273 (PLoS ONE, 2017).

The structures appear in SMILES notation.
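Further: KINOMEscan kinase panel screen.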

Turning to `CCn1c(-c2cccnc2O)nc2cnccc21` [SB-736715], the “%Inh” value in test [1], in test [2], in test [3], in test [4], in [5] and in test [6] was 0% each time. Besides, the “%Inh” value in [7] came out at 19%; in test [8] it was 4%; in [9] it was 0%; in test [10], 0%; in test [11] it was 0%; in test [12] it was 0%. For the same compound, the “%Inh” value turned out to be 0% in test [13]; 0% in [14]; 0% in [15]; 0% in [16]; 2% in test [17]; 3% in test [18]. Besides, the “%Inh” value in test [19] and in [20] was 0% each time.

Take `Cc1cc(N2Cc3ccccc3C2)nc(Nc2ccc(S(=O)(=O)N3CCOCC3)cc2)n1.Cl` [GSK1669917]: the “%Inh” value is listed as 14% in [1]; 0% in [2]; 0% in test [3]; 0% in test [4]; 75% in test [5]; 10% in test [6]. For the same compound, the “%Inh” value in test [7] is on record as 0%; in test [8], 0%; in [9], 0%; in test [10] it was 21%; in test [11], 0%; in test [12], 0%. The “%Inh” value in test [13] was 0%; in test [14], 8%; in [15], 0%; in test [16], 0%; in test [17], 0%; in test [18], 3%. Moreover, the entries for the “%Inh” value in test [19] and in [20] were 10% and 17%, respectively.

In the case of `Cl.c1ccc(-c2n[nH]cc2-c2ccnc(-c3ccc(CN4CCOCC4)cc3)c2)nc1` [GW776245], the “%Inh” value in test [1] came out at 13%; in test [2], 13%; in test [3], 15%; in [4], 0%; in test [5], 27%; in [6], 30%. Besides, the “%Inh” value amounted to 0% in test [7]; 10% in test [8]; 13% in test [9]; 0% in [10]; 0% in test [11]; 0% in test [12]. Also, the “%Inh” value stood at 17% in [13]; 0% in test [14]; 4% in test [15]; 0% in test [16]; 11% in test [17]; 0% in test [18]. The entries for the “%Inh” value in test [19] and in test [20] were 0% and 48%, respectively.

On to `Fc1cccc(COc2nnc(-c3ccc4c(c3)CCO4)o2)c1`, for which the “%Inh” value in test [1] came to 11%; in test [2], 8%; in test [3] it was 0%; in [4] it was 31%; in [5], 6%; in test [6] it was 29%. Also, the “%Inh” value stood at 10% in test [7]; 0% in test [8]; 0% in test [9]; 11% in [10]; 0% in test [11]; 0% in test [12]. Moreover, the “%Inh” value is 0% in [13]; 9% in test [14]; 11% in test [15]; 12% in test [16]; 12% in test [17]; 0% in test [18]. In addition, the “%Inh” value in test [19] and in test [20] was 0% throughout.

`CN(C)CCN(C)C(=O)c1cc(-c2ccncc2)c(-c2ccc(Cl)c(O)c2)o1.Cl.Cl` [SB-710397]: the “%Inh” value in test [1] was 0%; in test [2], 0%; in test [3], 0%; in test [4], 1%; in test [5] it was 67%; in test [6], 8%. In addition, the “%Inh” value worked out at 42% in test [7]; 9% in [8]; 0% in test [9]; 0% in test [10]; 17% in test [11]; 0% in test [12]. For the same compound, the “%Inh” value in test [13] was determined as 8%; in test [14], 0%; in [15] it was 0%; in [16], 0%; in test [17] it was 0%; in test [18], 47%. Also, the results for the “%Inh” value in test [19] and in test [20] were 22% and 33%, respectively.

Turning to `Cc1c(O)cccc1Nc1ccnc2ccc(C(F)(F)F)cc12.Cl` [GW466413], the “%Inh” value in test [1] was found to be 8%; in test [2], 0%; in test [3], 0%; in test [4] it was 32%; in [5], 11%; in [6], 0%. Further, the “%Inh” value was found to be 30% in test [7]; 0% in test [8]; 3% in test [9]; 39% in test [10]; 0% in test [11]; 0% in test [12]. The “%Inh” value in [13], in test [14], in [15], in test [16], in test [17] and in [18] was 0% throughout. Also, the “%Inh” value worked out at 28% in test [19] and 0% in test [20].

Consider `O=C(O)COc1ncnc2cc(-c3ccc4[nH]ncc4c3)sc12`, for which the “%Inh” value is given as 0% in test [1]; 0% in test [2]; 7% in test [3]; 0% in test [4]; 0% in test [5]; 17% in [6]. Also, the “%Inh” value in [7] was 0%; in [8], 0%; in test [9], 4%; in test [10] it was 0%; in test [11], 30%; in [12], 19%. For the same compound, the “%Inh” value in test [13] is 2%; in test [14], 18%; in test [15] it was 12%; in test [16] it was 15%; in test [17] it was 19%; in [18] it was 10%. Also, the figures for the “%Inh” value in test [19] and in test [20] were 0% and 3%, respectively.

Regarding `O=C(Nc1n[nH]c2nc(-c3nccs3)c(Br)cc12)C1CC1` [SB-742251], the “%Inh” value in test [1] is listed as 0%; in [2] it was 0%; in test [3], 0%; in test [4] it was 7%; in test [5] it was 67%; in test [6] it was 23%. For the same compound, the “%Inh” value in test [7] is given as 27%; in test [8], 0%; in [9], 0%; in [10] it was 3%; in test [11] it was 6%; in test [12] it was 0%. Moreover, the “%Inh” value came out at 0% in [13]; 0% in test [14]; 0% in test [15]; 0% in [16]; 0% in [17]; 11% in test [18]. Further, the “%Inh” value was found to be 0% in [19] and 5% in test [20].

With `NC(=O)c1nnc2ccccc2c1N`, the “%Inh” value was 1% in [1]; 0% in test [2]; 0% in test [3]; 0% in [4]; 38% in [5]; 0% in [6]. Besides, the “%Inh” value in [7] was found to be 13%; in test [8], 13%; in test [9], 16%; in test [10] it was 15%; in [11], 1%; in test [12], 38%. Also, the “%Inh” value in test [13] is 28%; in [14], 8%; in test [15] it was 10%; in test [16] it was 19%; in test [17] it was 0%; in test [18], 15%. Besides, the “%Inh” value is recorded as 0% in test [19] and 28% in test [20].

Regarding `Cc1ccc(NC(=O)Nc2cc(C(C)(C)C)nn2-c2ccccc2)cc1` [GSK1014915], the “%Inh” value in [1] was 0%; in [2] it was 0%; in [3], 0%; in [4], 0%; in [5] it was 29%; in test [6], 12%. Further, the “%Inh” value in test [7] turned out to be 3%; in test [8] it was 0%; in [9] it was 0%; in [10], 14%; in [11], 53%; in [12] it was 0%. Also, the “%Inh” value in test [13], in [14], in test [15], in test [16], in test [17] and in test [18] was 0% in each case. Further, the “%Inh” value amounted to 5% in test [19] and 28% in test [20].

`Cc1cccc(-c2nc(C)cc(Nc3ccncc3)n2)n1` [GSK257997]: the “%Inh” value was determined as 19% in test [1]; 0% in test [2]; 37% in [3]; 0% in [4]; 39% in test [5]; 7% in [6]. Further, the “%Inh” value in [7] came to 0%; in test [8] it was 3%; in test [9] it was 17%; in [10] it was 12%; in test [11], 0%; in [12] it was 0%. For the same compound, the “%Inh” value in test [13] is recorded as 5%; in test [14] it was 0%; in test [15] it was 0%; in test [16], 1%; in test [17], 15%; in test [18], 0%. For the same compound, the “%Inh” value in test [19] is reported as 5%; in test [20], 12%.

Turning to `COc1cccc(-c2cc(-c3c[nH]nc3-c3ccccn3)ccn2)c1` [GW680338], the “%Inh” value is on record as 0% in test [1]; 0% in test [2]; 0% in test [3]; 19% in test [4]; 69% in test [5]; 21% in test [6]. Moreover, the “%Inh” value in test [7] was found to be 55%; in [8], 0%; in [9], 0%; in test [10], 0%; in [11], 0%; in test [12], 7%. Further, the “%Inh” value worked out at 13% in test [13]; 0% in test [14]; 7% in test [15]; 0% in test [16]; 12% in [17]; 13% in [18]. The “%Inh” value is on record as 1% in test [19] and 0% in [20].

In the case of `Cn1cncc1-c1ccc2ncnc(Nc3ccc(OCc4ccccc4)cc3)c2c1` [GW320571], the “%Inh” value in [1] came to 0%; in test [2], 2%; in [3] it was 0%; in test [4], 0%; in [5], 16%; in test [6], 17%. The “%Inh” value in test [7] is 76%; in [8], 0%; in [9] it was 8%; in test [10] it was 8%; in test [11], 1%; in test [12] it was 0%. Also, the “%Inh” value in test [13] is 9%; in test [14], 0%; in test [15], 0%; in test [16], 0%; in test [17] it was 0%; in [18], 14%. For the same compound, the figures for the “%Inh” value in test [19] and in test [20] were 14% and 32%, respectively.

As to `CCCc1ccc(S(=O)(=O)NC2CCN(c3ccnc(Nc4ccc(F)cc4)n3)C2)cc1` (stereo not drawn) [GSK1379715], the “%Inh” value in test [1] turned out to be 0%; in test [2] it was 0%; in [3], 0%; in test [4], 19%; in test [5] it was 42%; in test [6], 10%. Further, the “%Inh” value is recorded as 47% in [7]; 81% in test [8]; 0% in test [9]; 12% in [10]; 7% in test [11]; 0% in test [12]. Also, the “%Inh” value worked out at 0% in [13]; 0% in test [14]; 0% in test [15]; 0% in test [16]; 0% in test [17]; 17% in test [18]. Moreover, the “%Inh” value in test [19] is reported as 11%; in [20], 0%.

For the compound `Cn1ccc2ncnc(Oc3ccc(NC(=O)Nc4ccccc4)cc3)c21`, the “%Inh” value in [1] was determined as 8%; in [2], 13%; in [3], 22%; in test [4], 0%; in test [5] it was 5%; in [6], 5%. The “%Inh” value in [7] is 1%; in [8], 16%; in test [9], 17%; in [10] it was 16%; in [11] it was 2%; in test [12] it was 0%. The “%Inh” value stood at 0% in test [13]; 0% in [14]; 0% in test [15]; 11% in test [16]; 7% in [17]; 4% in test [18]. Also, the results for the “%Inh” value in [19] and in test [20] were 0% and 11%, respectively.
